# Calls of active or inactive are those of the source. How the source made its calls: active means hit-call score of the fitted dose curve at least 0.9, where 1 is the maximum; inactive means score below 0.9.
# Key:
# [1] = read-out: Thrombomodulin, THBD (gene 7056); experiment: BSK_CASM3C_Thrombomodulin: BioMAP Diversity Plus: CASM3C Assay for Thrombomodulin Biomarker Activity (AID 2283051); details: primary human coronary artery smooth muscle cells; actives raise or lower the signal;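 further: thrombomodulin protein level measured by ELISA 24 h after dosing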
# [2] = read-out: Tissue Factor, F3 (gene 2152); experiment: BSK_CASM3C_TissueFactor: BioMAP Diversity Plus: CASM3C Assay for Tissue Factor Biomarker Activity (AID 2283052); details: primary human coronary artery smooth muscle cells; actives raise or lower the signal;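 further: cell surface tissue factor protein level read by ELISA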
# [3] = read-out: Urokinase-type plasminogen activator receptor (uPAR), PLAUR (gene 5329); experiment: BSK_CASM3C_uPAR: BioMAP Diversity Plus: CASM3C Assay for Urokinase-type plasminogen activator receptor (uPAR) Biomarker Activity (AID 2283054); details: primary human coronary artery smooth muscle cells; actives raise or lower the signal;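 further: cell-surface uPAR protein level quantified by ELISA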
# [4] = read-out: Vascular cell adhesion molecule 1 (VCAM1), VCAM1 (gene 7412); experiment: BSK_CASM3C_VCAM1: BioMAP Diversity Plus: CASM3C Assay for Vascular cell adhesion molecule 1 (VCAM1) Biomarker Activity (AID 2283055); details: primary human coronary artery smooth muscle cells; actives raise or lower the signal;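 further: VCAM-1 protein level quantified by ELISA on the cells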
# [5] = read-out: Epidermal growth factor receptor (EGFR), EGFR (gene 1956); experiment: BSK_hDFCGF_EGFR: BioMAP Diversity Plus: hDFCGF Assay for Epidermal growth factor receptor (EGFR) Biomarker Activity (AID 2283057); details: primary human foreskin fibroblasts; actives raise or lower the signal
# Method in brief: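 Primary human foreskin fibroblasts were exposed to compound for 24 h, after which cell-surface EGFR was quantified by ELISA. Activity was fitted bidirectionally against the DMSO negative control as baseline.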
# [6] = read-out: Interleukin-8 (IL8), CXCL8 (gene 3576); experiment: BSK_hDFCGF_IL8: BioMAP Diversity Plus: hDFCGF Assay for Interleukin-8 (IL8) Biomarker Activity (AID 2283058); details: primary human foreskin fibroblasts; actives raise or lower the signal
# Method in brief: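 Cells used are human skin primary fibroblasts. Chemical is added, cultures run 24 h, then IL-8 is quantified by ELISA, and gain or loss versus DMSO control is fitted in both directions.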
# [7] = BSK_hDFCGF_Proliferation: Cell Proliferation Assessment in the BioMAP Diversity Plus: hDFCGF Assay (AID 2283059); details: primary human foreskin fibroblasts;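 further: curves fitted for both rise and fall of signal versus DMSO baseline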
# Method in brief: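 Primary human foreskin fibroblasts, sub-confluent; […]; 10% TCA fix, 0.1% SRB stain, A560 total protein. Gain/loss fitted bidirectionally vs DMSO control.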
# [8] = read-out: Macrophage colony-stimulating factor (MCSF), CSF1 (gene 1435); experiment: BSK_hDFCGF_MCSF: BioMAP Diversity Plus: hDFCGF Assay for Macrophage colony-stimulating factor (MCSF) Biomarker Activity (AID 2283060); details: primary human foreskin fibroblasts; actives raise or lower the signal
# Method in brief: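 Primary human foreskin fibroblasts dosed with chemical; 24 h later, M-CSF quantified by ELISA; curves fitted in both directions vs DMSO negative control.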
# [9] = BSK_hDFCGF_SRB: Viability Assessment in the BioMAP Diversity Plus: hDFCGF Assay (AID 2283061); details: primary human foreskin fibroblasts;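 further: cells exposed to compound for 24 h before the read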
# Method in brief: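 Readout is SRB absorbance at 560 nm, reflecting total protein in parallel cultures of human foreskin fibroblasts harvested 24 h after chemical dosing. Activity was fitted bidirectionally relative to DMSO.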
# [10] = read-out: TIMP metallopeptidase inhibitor 1 (TIMP1), TIMP1 (gene 7076); experiment: BSK_hDFCGF_TIMP1: BioMAP Diversity Plus: hDFCGF Assay for TIMP metallopeptidase inhibitor 1 (TIMP1) Biomarker Activity (AID 2283062); details: primary human foreskin fibroblasts; actives raise or lower the signal
# Method in brief: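 Human skin fibroblasts (primary), hDFCGF system; compound exposure 24 h; TIMP-1 by ELISA; bidirectional fit vs DMSO negative control; overt cytotoxicity by SRB in parallel wells.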
# [11] = read-out: Monokine induced gamma interferon (MIG), CXCL9 (gene 4283); experiment: BSK_hDFCGF_MIG: BioMAP Diversity Plus: hDFCGF Assay for Monokine induced gamma interferon (MIG) Biomarker Activity (AID 2283063); details: primary human foreskin fibroblasts; actives raise or lower the signal
# Method in brief: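 Chemicals were added to primary human foreskin fibroblast cultures, which were sampled 24 h later. MIG levels were then quantified by ELISA and responses fitted in both directions relative to DMSO.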
# [12] = read-out: Matrix Metallopeptidase 1 (MMP1), MMP1 (gene 4312); experiment: BSK_hDFCGF_MMP1: BioMAP Diversity Plus: hDFCGF Assay for Matrix Metallopeptidase 1 (MMP1) Biomarker Activity (AID 2283064); details: primary human foreskin fibroblasts; actives raise or lower the signal
# Method in brief: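 Primary human foreskin fibroblasts in the hDFCGF system were dosed with test chemical, and MMP1 was measured by ELISA 24 h later. Values come from bidirectional curve fitting against the DMSO baseline.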
# [13] = read-out: Vascular cell adhesion molecule 1 (VCAM1), VCAM1 (gene 7412); experiment: BSK_hDFCGF_VCAM1: BioMAP Diversity Plus: hDFCGF Assay for Vascular cell adhesion molecule 1 (VCAM1) Biomarker Activity (AID 2283065); details: primary human foreskin fibroblasts; actives raise or lower the signal;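 on AC50: VCAM-1 protein level quantified by ELISA after 24 h chemical exposure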
# Method in brief: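 Human foreskin fibroblast primary cells, chemical exposure 24 h; VCAM-1 by ELISA; bidirectional fit, DMSO = negative control/baseline.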
# [14] = read-out: Plasminogen activator inhibitor-1 (PAI1), SERPINE1 (gene 5054); experiment: BSK_hDFCGF_PAI1: BioMAP Diversity Plus: hDFCGF Assay for Plasminogen activator inhibitor-1 (PAI1) Biomarker Activity (AID 2283066); details: primary human foreskin fibroblasts; actives raise or lower the signal
# Method in brief: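 Human foreskin fibroblasts in the hDFCGF system were dosed with compound for 24 h; PAI-1 was quantified by ELISA. Bidirectional curve fitting used DMSO as negative control and baseline.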
# [15] = read-out: Intercellular Adhesion Molecule 1 (ICAM1), ICAM1 (gene 3383); experiment: BSK_KF3CT_ICAM1: BioMAP Diversity Plus: KF3CT Assay for Intercellular Adhesion Molecule 1 (ICAM1) Biomarker Activity (AID 2283067); details: primary human keratinocytes with fibroblasts; actives raise or lower the signal
# Method in brief: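 ICAM-1 levels are measured by ELISA 24 h after dosing a primary human co-culture of keratinocytes and foreskin fibroblasts. Activity in either direction is fitted relative to DMSO vehicle.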
# [16] = read-out: Interferon-gamma inducible Protein 10 (IP10), CXCL10 (gene 3627); experiment: BSK_KF3CT_IP10: BioMAP Diversity Plus: KF3CT Assay for Interferon-gamma inducible Protein 10 (IP10) Biomarker Activity (AID 2283068); details: primary human keratinocytes with fibroblasts; actives raise or lower the signal
# Method in brief: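 In a primary skin co-culture of keratinocytes and fibroblasts, IP-10 is quantified by ELISA at 24 h after dosing. SRB staining of parallel wells monitors overt toxicity. Curves are fitted both directions against DMSO.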
# [17] = BSK_KF3CT_SRB: Viability Assessment in the BioMAP Diversity Plus: KF3CT Assay (AID 2283069); details: primary human keratinocytes with fibroblasts;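 further: total protein by sulforhodamine B staining as a cytotoxicity measure; read 24 h after compound addition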
# Method in brief: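 Human primary keratinocyte plus foreskin fibroblast co-culture exposed to chemicals for 24 h. Total protein measured by 0.1% sulforhodamine B staining after 10% TCA fixation, read at 560 nm; bidirectional fitting versus DMSO baseline.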
# [18] = read-out: Interleukin-1 alpha (IL1a), IL1A (gene 3552); experiment: BSK_KF3CT_IL1a: BioMAP Diversity Plus: KF3CT Assay for Interleukin-1 alpha (IL1a) Biomarker Activity (AID 2283070); details: primary human keratinocytes with fibroblasts; actives raise or lower the signal
# Method in brief: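 Human keratinocyte plus foreskin fibroblast primary co-culture, sampled 24 h after chemical dosing. IL-1a measured by ELISA; responses fitted bidirectionally against DMSO baseline (negative control), so gain or loss of signal both count.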
# [19] = read-out: Collagen III, COL3A1 (gene 1281); experiment: BSK_hDFCGF_CollagenIII: BioMAP Diversity Plus: hDFCGF Assay for Collagen III Biomarker Activity (AID 2283056); details: primary human foreskin fibroblasts; actives raise or lower the signal
# Method in brief: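 ELISA read-out of collagen III from human skin fibroblast cultures sampled 24 h post-dosing. Values were derived by bidirectional fitting relative to the DMSO vehicle control.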
smiles,measurement,setting,value
COc1ccc2cc(S(=O)(=O)N[C@H](CC(=O)N[C@H](Cc3ccc(CN4[C@H](C)CCC[C@@H]4C)cc3)C(=O)N(C)C(C)C)c3ccc4c(c3)OCO4)ccc2c1,AC50,[1],7.64 µM (active)
same,outcome,[2],inactive
same,outcome,[3],inactive
same,outcome,[4],inactive
same,outcome,[5],inactive
same,outcome,[6],inactive
same,AC50,[7],9.97 µM (active)
same,AC50,[8],19.1 µM (active)
same,AC50,[9],27.7 µM (active)
same,AC50,[10],37.4 µM (active)
same,AC50,[11],33.3 µM (active)
same,AC50,[12],31.5 µM (active)
same,AC50,[13],32.1 µM (active)
same,AC50,[14],26 µM (active)
same,outcome,[15],inactive
same,AC50,[16],29.3 µM (active)
same,AC50,[17],31.7 µM (active)
same,outcome,[18],inactive
O=C(O)c1ccccc1-n1cc(C(=O)O)c(=O)c2cc(Nc3c(F)cc(F)cc3Cl)c(Cl)cc21,outcome,[1],inactive
same,outcome,[2],inactive
same,outcome,[3],inactive
same,outcome,[4],inactive
same,outcome,[19],inactive
same,outcome,[5],inactive
same,outcome,[6],inactive
same,outcome,[7],inactive
same,outcome,[8],inactive
same,outcome,[9],inactive
same,outcome,[10],inactive
same,outcome,[11],inactive
same,outcome,[12],inactive
same,outcome,[13],inactive
same,outcome,[15],inactive
same,outcome,[16],inactive
same,outcome,[17],inactive
same,outcome,[18],inactive
OC12N=C(c3ccccc3)SC1Cc1cc(Cl)ccc12 (centres undefined),outcome,[1],inactive
same,outcome,[2],inactive
same,outcome,[3],inactive
same,outcome,[4],inactive
same,outcome,[19],inactive
same,outcome,[5],inactive
same,outcome,[6],inactive
same,outcome,[7],inactive
same,outcome,[8],inactive
same,outcome,[9],inactive
same,outcome,[10],inactive
same,outcome,[11],inactive
same,outcome,[12],inactive
same,outcome,[13],inactive
same,outcome,[15],inactive
same,outcome,[16],inactive
same,outcome,[17],inactive
same,outcome,[18],inactive
CC(O)CC(C)(C)O (centres undefined),outcome,[1],inactive
same,outcome,[2],inactive
same,outcome,[3],inactive
same,outcome,[4],inactive
same,outcome,[5],inactive
same,outcome,[6],inactive
same,AC50,[7],14.1 µM (active)
same,outcome,[8],inactive
same,outcome,[9],inactive
same,outcome,[10],inactive
same,outcome,[11],inactive
same,outcome,[12],inactive
same,outcome,[13],inactive
same,outcome,[14],inactive
same,outcome,[15],inactive
same,outcome,[16],inactive
same,outcome,[17],inactive
same,outcome,[18],inactive
CN1C(=O)N(c2ccccc2Br)Cc2cnc(Nc3ccc4c(c3)OCC(CO)O4)nc21 (centres undefined),outcome,[1],inactive
same,AC50,[2],0.952 µM (active)
same,AC50,[3],13.6 µM (active)
same,outcome,[4],inactive
same,outcome,[19],inactive
same,outcome,[5],inactive
same,AC50,[6],16.1 µM (active)
same,AC50,[7],11.9 µM (active)
same,AC50,[8],20.4 µM (active)
same,AC50,[9],19 µM (active)
same,AC50,[10],6.79 µM (active)
same,AC50,[11],22.2 µM (active)
same,AC50,[12],9.31 µM (active)
same,AC50,[13],34.1 µM (active)
same,outcome,[15],inactive
same,AC50,[16],21.6 µM (active)
same,AC50,[17],16.2 µM (active)
same,AC50,[18],10.4 µM (active)
c1ccc2n[nH]nc2c1,outcome,[1],inactive
same,outcome,[2],inactive
same,outcome,[3],inactive
same,outcome,[4],inactive
same,outcome,[5],inactive
same,outcome,[6],inactive
same,outcome,[7],inactive
same,outcome,[8],inactive
same,outcome,[9],inactive
same,outcome,[10],inactive
same,outcome,[11],inactive
same,outcome,[12],inactive
same,outcome,[13],inactive
same,outcome,[15],inactive
same,outcome,[16],inactive
same,outcome,[17],inactive
same,outcome,[18],inactive
CCCCCCCCOC(=O)c1cc(O)c(O)c(O)c1,AC50,[1],0.282 µM (active)
same,outcome,[2],inactive
same,AC50,[3],34.2 µM (active)
same,AC50,[4],28.2 µM (active)
same,outcome,[5],inactive
same,AC50,[6],33.2 µM (active)
same,AC50,[7],4.32 µM (active)
same,AC50,[8],27.8 µM (active)
same,AC50,[9],18.5 µM (active)
same,AC50,[10],37.8 µM (active)
same,AC50,[11],19.7 µM (active)
same,AC50,[12],37.6 µM (active)
same,AC50,[13],7.8 µM (active)
same,AC50,[15],29.2 µM (active)
same,AC50,[16],12.3 µM (active)
same,AC50,[17],15.3 µM (active)
same,AC50,[18],25.5 µM (active)

# — PubChem BioAssay (EPA / NIEHS)
